We go through 7 compounds from PubChem BioAssay.

Experiment [1] in a line: stimulators of nuclear beta-catenin in C2C12, primary screen, imaging, WNT3A-conditioned medium, mouse C2C12, NPC library (AID 1117326). To be noted: stronger effect = higher value.
Experiment [2] is described as follows: stimulators of insulin release from INS-1E, primary screen, cell-based, 5 mM glucose, NPC library (AID 1117329;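 active means compound raises insulin release from rat beta cells at 5 mM glucose, no numeric limit stated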). The note with it: rat INS-1E insulin secretion, at 10 µM, stronger effect = higher value.
Experiment [3] is described as follows: growth inhibition of GSK3B-pretreated HCT116 cells – cell-based, CellTiter-Glo, 0.2 to 20 µM (AID 1117336;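 active means compounds lowering colon cancer cell viability after pretreatment blocking the GSK3B kinase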). To be noted: HCT116 viability after GSK3B inhibitor, at 20 µM, stronger effect = higher value. In general terms: Cellular ATP, detected with luciferase, serves as a proxy for viable cell number.
Experiment [4] is described as follows: inhibition of endothelial tube formation, primary screen, imaging, VEGF stimulated, CD31 staining, tube area, NPC library (AID 1117340;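 active means compound that reduces growth-factor-driven endothelial tube area in a mixed cell culture, no cutoff stated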). To be noted: VEGF-stimulated ADSC/ECFC co-culture, at 10 µM, stronger effect = higher value.
Experiment [5] is described as follows: glucagon-like peptide 1 release enhancers, primary assay, NCI-H716 cell line, NPC library (AID 1117341;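 active means compound raises GLP1 secretion from the human gut endocrine cells, with no numeric limit stated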). The note with it: NCI-H716 cells, at 10 µM, stronger effect = higher value.
Experiment [6] can be described thus: HCT116 colon cancer cell growth inhibition, primary screen, CellTiter-Glo luminescence, NPC library (AID 1117342;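 active means compounds that lower survival of HCT116 colon cancer cells in the luminescence readout, no numeric limit stated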). The note with it: at 20 µM (top of the series).
The nature of experiment [7]: CellTiter-Glo luminescent readout of SW480 viability loss, NPC library primary (AID 1117343;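 active means compounds that lower viability of the colon cancer cells in the luminescence readout, with no numeric limit stated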). To be noted: CellTiter-Glo luminescence; at 20 µM (top of the series) unless noted.
A short description of experiment [8]: decreased DLD-1 cellular survival, CellTiter-Glo luminescent readout, NPC compound collection, primary HTS (AID 1117346;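 active means compounds that lower survival of DLD-1 colon cancer cells in the luminescence readout, no cutoff given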). To be noted: DLD-1 viability, CellTiter-Glo luminescence; at 20 µM (top of the series).
Experiment [9] addresses NAD(+) hydrolase SARM1 (Homo sapiens) (UniProt Q6SZW1). As to the kind of experiment: SARM1 TIR NADase inhibitors, cell lysate, NAD-Glo luminescence (AID 1508614;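 active means compound whose remaining NAD level is above about 45 nM, limit read from the data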). To be noted: SAM-TIR HEK293T lysate NADase, at 1 µM, stronger effect = higher value.
The target of experiment [10] is Mitogen-activated protein kinase 7 (Homo sapiens) (UniProt Q13164). The experiment in a line: ERK5 transactivation activators in reporter cells, primary screen, cell-based, HTS (AID 1508626;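 active means luciferase signal above three times the same-plate solvent-only control wells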;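 further: luciferase driven by Gal4-ERK5 fusion binding five Gal4 sites before minimal TATA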). To be noted: HeLa Gal4-ERK5 transactivation, 18 h, at 5 µM, stronger effect = higher value.
Experiment [11] can be described thus: LFS_MB_P medulloblastoma growth inhibition, cell-based, chromothripsis tumors, cisplatin or BGB combos (AID 1671449; in the data active means inhibition above about 80%;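 further: cells exposed for 96 hours; 0% = vehicle DMSO and 100% = killing by high DMSO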). The note with it: LFS_MB_P medulloblastoma cells.
Experiment [12] can be described thus: HDN33 neuroblastoma growth inhibition, cell-based, chromothripsis tumors, cisplatin or BGB combos (AID 1671450; in the data active means inhibition above about 80%;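 further: cells exposed to compound for four days; 0% = vehicle DMSO and 100% = cell killing by high DMSO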). To be noted: HDN33 neuroblastoma cells, stronger effect = higher value.
Experiment [13] in a line: ICB984 medulloblastoma cell growth inhibition, synergistic combos for chromothripsis tumors, cisplatin or BGB combos (AID 1671451; call rule not given here;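 further: cells exposed for 96 hours before readout; 0% = vehicle DMSO and 100% = killing by high DMSO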). The note with it: ICB984 medulloblastoma cells, drug combinations, stronger effect = higher value.
A short description of experiment [14]: HTB85 osteosarcoma cell growth inhibition, synergistic combos for chromothripsis tumors, BGB or cisplatin IC20 combos (AID 1671453; in the data active means inhibition above about 80%;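 further: cells exposed for 96 hours before readout; 0% = vehicle DMSO and 100% = high DMSO killing control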). To be noted: HTB85 osteosarcoma cells, drug combinations, stronger effect = higher value.

Calls of active or inactive are those of the source. Unless noted, no stated cut-off is given here; in the data, active means nuclear beta-catenin stimulation mostly above about 4.2% (no sharp cut-off); inactive means mostly below about 10%.

Sequence of Mitogen-activated protein kinase 7 (Homo sapiens) (Q13164 whole entry, looked up, the tested form may be a part): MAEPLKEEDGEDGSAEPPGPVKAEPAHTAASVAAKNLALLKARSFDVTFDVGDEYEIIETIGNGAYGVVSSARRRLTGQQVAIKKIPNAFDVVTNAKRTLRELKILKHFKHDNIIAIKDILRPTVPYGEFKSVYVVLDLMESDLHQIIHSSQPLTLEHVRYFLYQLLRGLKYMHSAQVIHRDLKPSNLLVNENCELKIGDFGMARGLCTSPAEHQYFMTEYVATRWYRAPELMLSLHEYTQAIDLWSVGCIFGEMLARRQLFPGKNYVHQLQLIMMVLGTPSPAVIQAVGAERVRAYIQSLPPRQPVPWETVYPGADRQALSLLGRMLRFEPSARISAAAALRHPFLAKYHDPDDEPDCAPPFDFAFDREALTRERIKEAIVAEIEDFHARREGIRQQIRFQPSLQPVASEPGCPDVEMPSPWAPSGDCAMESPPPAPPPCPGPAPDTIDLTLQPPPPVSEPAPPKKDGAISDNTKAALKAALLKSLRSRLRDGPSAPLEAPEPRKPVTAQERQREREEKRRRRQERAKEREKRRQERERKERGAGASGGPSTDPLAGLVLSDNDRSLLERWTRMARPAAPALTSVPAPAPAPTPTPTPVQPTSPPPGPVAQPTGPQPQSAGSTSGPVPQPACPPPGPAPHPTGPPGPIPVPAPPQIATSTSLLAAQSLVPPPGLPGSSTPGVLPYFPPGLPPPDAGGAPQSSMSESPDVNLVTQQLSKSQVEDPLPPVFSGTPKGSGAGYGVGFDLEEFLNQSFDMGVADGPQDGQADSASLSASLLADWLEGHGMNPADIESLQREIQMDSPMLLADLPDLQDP
Sequence of NAD(+) hydrolase SARM1 (Homo sapiens) (Q6SZW1 whole entry, looked up, the tested form may be a part): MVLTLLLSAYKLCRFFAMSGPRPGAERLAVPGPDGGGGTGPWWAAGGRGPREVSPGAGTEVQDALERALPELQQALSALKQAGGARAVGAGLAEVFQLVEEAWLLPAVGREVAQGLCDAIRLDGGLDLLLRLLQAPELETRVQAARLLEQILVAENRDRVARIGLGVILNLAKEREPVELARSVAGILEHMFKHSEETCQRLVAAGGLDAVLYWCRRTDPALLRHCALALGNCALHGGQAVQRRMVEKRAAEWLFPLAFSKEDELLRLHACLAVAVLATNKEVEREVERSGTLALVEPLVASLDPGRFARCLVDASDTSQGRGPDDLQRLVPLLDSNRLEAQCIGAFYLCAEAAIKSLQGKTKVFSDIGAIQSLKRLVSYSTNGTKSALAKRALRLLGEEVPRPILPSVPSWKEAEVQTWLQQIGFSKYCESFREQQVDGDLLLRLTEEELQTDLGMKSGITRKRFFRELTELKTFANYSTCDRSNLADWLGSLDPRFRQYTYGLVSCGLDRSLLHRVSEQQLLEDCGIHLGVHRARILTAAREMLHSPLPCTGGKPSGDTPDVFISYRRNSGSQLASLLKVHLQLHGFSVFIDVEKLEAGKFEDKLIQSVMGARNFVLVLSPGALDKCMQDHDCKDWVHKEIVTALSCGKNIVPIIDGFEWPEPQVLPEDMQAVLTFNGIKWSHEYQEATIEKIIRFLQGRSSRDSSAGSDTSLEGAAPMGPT

For the compound `CCCC(=O)O[C@]1(C(=O)CO)CC[C@H]2[C@@H]3CCC4=CC(=O)CC[C@]4(C)[C@H]3[C@@H](O)C[C@@]21C`, the nuclear beta-catenin stimulation in experiment [1] (at 10 µM) was 0.1% (inactive); in experiment [1] (stimulation, at 2 µM), 1.4%. In addition, the insulin secretion stimulation in experiment [2] was 1.4% (inactive). Moreover, the viability decrease in experiment [3] was -45.5% (inactive). Also, the tube area decrease in [4] is 18.3% (inactive). Also, in experiment [5], the GLP1 secretion stimulation was 3.7% (inactive). The inhibition of viability in experiment [6] was 24.2% (inactive). The viability decrease (inhibition) in experiment [7] was 19.8% (inactive); in [8], 1% (inactive). Further, in experiment [9], the remaining NAD is 10 nM (inactive). The luciferase signal in experiment [10] was 148 AU (inactive).
As to `O=C(OCc1ccccc1)c1cccnc1`, the nuclear beta-catenin stimulation in experiment [1] (at 10 µM) is -0.5% (inactive); in experiment [1] (stimulation, at 2 µM) it was -2.3%. In experiment [2], the insulin secretion stimulation is 0.3% (inactive). Moreover, in experiment [5], the GLP1 secretion stimulation is -1.9% (inactive).
For the compound `O=C(OCCO)c1ccccc1O`, the nuclear beta-catenin stimulation was 0.5% (inactive) in experiment [1] (at 10 µM) and -2.3% in [1] (stimulation, at 2 µM). Also, the insulin secretion stimulation in experiment [2] was 0.25% (inactive). Moreover, the GLP1 secretion stimulation in experiment [5] is -2.5% (inactive).
Regarding `CSc1ccc(/C=C2/C(C)=C(CC(=O)O)c3cc(F)ccc32)cc1`, the nuclear beta-catenin stimulation in experiment [1] (at 10 µM) was -1.4% (inactive); in [1] (stimulation, at 2 µM) it was -0.1%. In addition, in experiment [2], the insulin secretion stimulation was 1.85% (inactive). Also, in experiment [5], the GLP1 secretion stimulation is 9.9% (inactive).
As usually defined, the inhibition is the relative decrease from the control value, in per cent. As to `CN1C[C@@H]2C[C@H]1CN2c1cc2c(cc1F)c(=O)c(C(=O)O)cn2C1CC1`, the nuclear beta-catenin stimulation in [1] (at 10 µM) is 0.8% (inactive); in [1] (stimulation, at 2 µM), -0.6%. Also, in experiment [2], the insulin secretion stimulation was 0.3% (inactive). The viability decrease in experiment [3] was 10.6% (inactive). Besides, the tube area decrease in experiment [4] is -6.5% (inactive). Moreover, the GLP1 secretion stimulation in [5] was -0.3% (inactive). Also, the inhibition of viability in experiment [6] is 3.9% (inactive). Also, the viability decrease (inhibition) in [7] was -13% (inactive); in experiment [8] it was -40.5% (inactive). In addition, the inhibition in experiment [11] (at 0.5 µM, stronger effect = higher value) is 0.4% (inactive); in experiment [11] (measured here: combination with BGB IC20, at 0.005 µM) it was -2.07%; in experiment [11] (measured here: combination with BGB IC40, at 0.005 µM), -7.14%; in experiment [11] (measured here: combination with BGB IC40, at 0.05 µM), -8.41%; in experiment [11] (measured here: combination with cisplatin, at 0.5 µM, stronger effect = higher value) it was -11.6%; in experiment [11] (measured here: combination with cisplatin, at 5 µM, stronger effect = higher value), -5.22%. Besides, the inhibition in experiment [12] (BGB combo, at 5 µM) was -34.1%; in [12] (at 0.5 µM), -30.1% (inactive); in experiment [12] (cisplatin combo, at 5 µM), -33.7%; in experiment [12] (measured here: with BGB IC20 combination, at 0.5 µM) it was -23.1%; in experiment [12] (measured here: with cisplatin IC20 combination, at 0.5 µM) it was -48.5%; in experiment [12] (single agent, at 5 µM), -33.7%. Further, the inhibition was -24.2% in [13] (BGB IC20 combo, at 0.005 µM); -26.9% in experiment [13] (BGB IC40 combo, at 0.005 µM); -20.5% in experiment [13] (BGB IC40 combo, at 0.05 µM); -31.1% (inactive) in [13] (at 0.5 µM); -23.9% in experiment [13] (cisplatin combo, at 0.05 µM); -25.9% in experiment [13] (cisplatin combo, at 0.5 µM). Moreover, the inhibition in experiment [13] (cisplatin combo, at 5 µM) is -68.4%; in [13] (measured here: 5 uM single agent, at 5 µM), -23.8%; in experiment [14] (at 0.5 µM), -40.1% (inactive); in experiment [14] (measured here: with BGB IC20, at 0.5 µM), -66.1%; in experiment [14] (measured here: with BGB IC20, at 5 µM) it was -64.1%; in experiment [14] (measured here: with cisplatin IC20, at 0.5 µM), -24.8%. The inhibition in experiment [14] (measured here: with cisplatin IC20, at 5 µM) is -32.6%; in [14] (single agent, at 5 µM), -25%.
As for `N[C@H]1C(O)O[C@H](CO)[C@@H](O)[C@@H]1O` (some centres undefined), the nuclear beta-catenin stimulation in experiment [1] (at 10 µM) was -1% (inactive); in experiment [1] (stimulation, at 2 µM), 1.7%. In experiment [2], the insulin secretion stimulation is 1.4% (inactive). In addition, in [3], the viability decrease is 7.5% (inactive). The tube area decrease in experiment [4] was -12.1% (inactive). The GLP1 secretion stimulation in [5] is -0.8% (inactive). For the same compound, the inhibition of viability in experiment [6] is -4.93% (inactive). Also, the viability decrease (inhibition) was -42% (inactive) in experiment [7] and -2.3% (inactive) in experiment [8]. Besides, in experiment [10], the luciferase signal was 84 AU (inactive).
Consider `C[C@]12CC[C@@H]3c4ccc(O)cc4CC[C@H]3[C@@H]1CC[C@@H]2OC(=O)CCC1CCCC1`, for which the nuclear beta-catenin stimulation was 28.4% (inactive) in experiment [1] (at 10 µM) and 2.5% in experiment [1] (stimulation, at 2 µM). The insulin secretion stimulation in [2] is 0.5% (inactive). Moreover, in experiment [3], the viability decrease was -8.5% (inactive). In experiment [4], the tube area decrease is 110% (active). The GLP1 secretion stimulation in experiment [5] was 3.6% (inactive). Moreover, in experiment [6], the inhibition of viability was 6.73% (inactive). Moreover, the viability decrease (inhibition) in experiment [7] is 27% (inactive); in experiment [8], -23.3% (inactive). Besides, the remaining NAD in experiment [9] was 10 nM (inactive). Further, the luciferase signal in [10] was 84 AU (inactive).
